# In PubChem BioAssay (NCATS):
# Results filed as inconclusive are left out. Entries that show only a call come without a potency. Values without a mark were called inactive. Activity calls are given as the source filed them. Calls come from the whole dose curve; as a rule, active = well fitted curve in the direction sought with a large enough effect; inconclusive = small, poorly fitted or top-dose-only effect, or another doubt; inactive = no such curve, though single readings can be large; an effect the other way counts as inactive or inconclusive.
# Assays:
# [1] = target: N-terminal Xaa-Pro-Lys N-methyltransferase 1 (Homo sapiens) (UniProt Q9BV86); assay: qHTS Assay for Inhibitors of N-terminal methyltransferase 1 (NTMT1): LOPAC validation of the NTMT1 SAHH-coupled ThioGlo3 Assay (AID 1347143);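 note: SAH from peptide methylation measured as thiol fluorescence via SAHH coupling and ThioGlo3; nearly all actives have a fitted effect of over 70% in size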
# Summary of the method: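 Recombinant human NTMT1 (125nM) was pre-incubated 1 min at room temperature with compounds over a concentration range, then a mix of 100uM SAM, 10uM SAHH and 15uM ThioGlo3 (concentrations in added reagent) was added. ThioGlo3 fluorescence (ex 340/em 450nm) after 30 min was normalized to the initial reading.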
# [2] = qHTS of pediatric cancer cell lines to identify multiple opportunities for drug repurposing: Confirmatory screen for SK-N-MC cells (AID 1347111); details: SK-N-MC cell viability;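 note: cells exposed to compound for 48 h before the readout; nearly all actives have a fitted effect of over 70% in size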
# Summary of the method: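 SK-N-MC cells at 500-1,000 cells/well in growth media were pre-incubated 5 h, then exposed to compounds at 11-point dilutions for 48 h at 37 degrees C, 5% CO2. Viability was read as CellTiter-Glo luminescence.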
# [3] = qHTS of pediatric cancer cell lines to identify multiple opportunities for drug repurposing: Confirmatory screen for LAN-5 cells (AID 1347113); note: nearly all actives have a fitted effect of over 65% in size
# Summary of the method: (§1)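 Viability after 48 h compound treatment at 37C, 500-1,000 cells/well, read as ATP luminescence with CellTiter-Glo. Primary screens used 11-point (MIPE, 0.78 nM-46 µM) or 8-point (NPC, 0.59 nM-46 µM) final concentrations; follow-up screens used 11-point dilutions.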
# [4] = qHTS of pediatric cancer cell lines to identify multiple opportunities for drug repurposing: Confirmatory screen for DAOY cells (AID 1347114); note: nearly all actives have a fitted effect of over 65% in size
# Summary of the method: (§2)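 Viability measured as metabolically active cells via CellTiter-Glo luminescence following 48 hours of compound exposure, 11-point dilutions in confirmatory testing. 500-1,000 cells/well plated 5 hours before dosing; controls were DMSO and 2.3 µM bortezomib.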
# [5] = qHTS of pediatric cancer cell lines to identify multiple opportunities for drug repurposing: Confirmatory screen for NB-EBc1 cells (AID 1347115); note: nearly all actives have a fitted effect of over 45% in size
# Summary of the method: as §1
# [6] = qHTS of pediatric cancer cell lines to identify multiple opportunities for drug repurposing: Confirmatory screen for BT-37 cells (AID 1347117); note: nearly all actives have a fitted effect of over 55% in size
# Summary of the method: as §1
# [7] = qHTS of pediatric cancer cell lines to identify multiple opportunities for drug repurposing: Confirmatory screen for TC32 cells (AID 1347118); details: TC32 Ewing sarcoma cells viability qHTS; note: nearly all actives have a fitted effect of over 65% in size
# Summary of the method: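 qHTS, TC32, 48 h drug treatment, CellTiter-Glo luminescence as a proxy for metabolically active cells; primary top concentration 46 µM (MIPE 11-pt, NPC 8-pt); confirmatory 11-pt.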
# [8] = qHTS of pediatric cancer cell lines to identify multiple opportunities for drug repurposing: Confirmatory screen for RD cells (AID 1347124);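 note: cells exposed to compound for 48 h before viability readout; nearly all actives have a fitted effect of over 65% in size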
# Summary of the method: as §1
# [9] = qHTS of pediatric cancer cell lines to identify multiple opportunities for drug repurposing: Confirmatory screen for Rh18 cells (AID 1347125); note: nearly all actives have a fitted effect of over 55% in size
# Summary of the method: as §1
# [10] = qHTS of pediatric cancer cell lines to identify multiple opportunities for drug repurposing: Confirmatory screen for Rh30 cells (AID 1347126); note: nearly all actives have a fitted effect of over 55% in size
# Summary of the method: as §1
# [11] = qHTS of pediatric cancer cell lines to identify multiple opportunities for drug repurposing: Confirmatory screen for Saos-2 cells (AID 1347127); note: nearly all actives have a fitted effect of over 60% in size
# Summary of the method: as §1
# [12] = qHTS of pediatric cancer cell lines to identify multiple opportunities for drug repurposing: Confirmatory screen for SK-N-SH cells (AID 1347129); note: nearly all actives have a fitted effect of over 60% in size
# Summary of the method: as §1
# [13] = qHTS of pediatric cancer cell lines to identify multiple opportunities for drug repurposing: Confirmatory screen for BT-12 cells (AID 1347112); note: nearly all actives have a fitted effect of over 55% in size
# Summary of the method: as §1
# [14] = qHTS of pediatric cancer cell lines to identify multiple opportunities for drug repurposing: Confirmatory screen for SJ-GBM2 cells (AID 1347116); note: nearly all actives have a fitted effect of over 60% in size
# Summary of the method: as §2
# [15] = qHTS of pediatric cancer cell lines to identify multiple opportunities for drug repurposing: Confirmatory screen for MG 63 (6-TG R) cells (AID 1347119); note: nearly all actives have a fitted effect of over 55% in size
# Summary of the method: as §1
# [16] = qHTS of pediatric cancer cell lines to identify multiple opportunities for drug repurposing: Confirmatory screen for U-2 OS cells (AID 1347122); note: nearly all actives have a fitted effect of over 65% in size
# Summary of the method: as §1
# [17] = qHTS of pediatric cancer cell lines to identify multiple opportunities for drug repurposing: Confirmatory screen for Rh41 cells (AID 1347123);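 note: 48 h compound exposure; nearly all actives have a fitted effect of over 60% in size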
# Summary of the method: as §1
# [18] = qHTS of pediatric cancer cell lines to identify multiple opportunities for drug repurposing: Confirmatory screen for OHS-50 cells (AID 1347128)
# Summary of the method: as §1
# [19] = qHTS of pediatric cancer cell lines to identify multiple opportunities for drug repurposing: Confirmatory screen for control Hh wild type fibroblast cells (AID 1347121); note: nearly all actives have a fitted effect of over 70% in size
# Summary of the method: as §1
# Potency is the fitted concentration of half-maximal effect.
# Sequence of N-terminal Xaa-Pro-Lys N-methyltransferase 1 (Homo sapiens) (Q9BV86 whole entry, looked up): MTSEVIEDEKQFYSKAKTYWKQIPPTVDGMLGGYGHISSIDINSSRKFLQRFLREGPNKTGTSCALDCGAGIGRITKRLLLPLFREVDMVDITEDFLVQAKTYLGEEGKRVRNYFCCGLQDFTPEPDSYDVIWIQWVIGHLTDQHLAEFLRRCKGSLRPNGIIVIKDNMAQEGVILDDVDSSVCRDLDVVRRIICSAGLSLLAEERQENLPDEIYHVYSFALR
structure (smiles),measurement,setting,value
C[C@@H](O)[C@H]1C(=O)N2C(C(=O)O)=C(SCCN=CN)C[C@H]12,Potency,[1],inactive
C[C@]12C=CC(=O)C=C1CC[C@H]1[C@@H]3C[C@@H](O)[C@](O)(C(=O)CO)[C@@]3(C)C[C@H](O)[C@@]12F,Potency,[2],7.37 µM (active)
same,Potency,[3],9.27 µM (active)
same,Potency,[4],inactive
same,Potency,[5],inactive
same,Potency,[6],9.27 µM (active)
same,Potency,[7],6.57 µM (active)
same,Potency,[8],7.37 µM (active)
same,Potency,[9],9.27 µM (active)
same,Potency,[10],7.37 µM (active)
same,Potency,[11],9.27 µM (active)
same,Potency,[12],inactive
same,Potency,[1],inactive
NC/C=C/C(=O)O,Potency,[1],inactive
CCN(CC)CCNC(=O)c1cc(S(C)(=O)=O)ccc1OC,Potency,[1],inactive
CC(=O)[C@@]1(O)CC[C@H]2[C@@H]3CCC4=CC(=O)CC[C@]4(C)[C@H]3CC[C@@]21C,Potency,[1],inactive
CN/C(=C\[N+](=O)[O-])NCCSCc1ccc(CN(C)C)o1,Potency,[2],11.7 µM (active)
same,Potency,[13],inactive
same,Potency,[3],inactive
same,Potency,[4],inactive
same,Potency,[14],inactive
same,Potency,[6],inactive
same,Potency,[7],10.4 µM (active)
same,Potency,[15],inactive
same,Potency,[16],inactive
same,Potency,[17],inactive
same,Potency,[9],inactive
same,Potency,[10],0.185 µM (active)
same,Potency,[11],inactive
same,Potency,[18],inactive
same,Potency,[12],inactive
CN(C)CC[C@@H](c1ccc(Br)cc1)c1ccccn1,Potency,[1],inactive
CN(C)CCCN1c2ccccc2Sc2ccc(C(F)(F)F)cc21,Potency,[2],26.1 µM (active)
CN1C[C@H](C(=O)N[C@]2(C)O[C@@]3(O)[C@@H]4CCCN4C(=O)[C@H](Cc4ccccc4)N3C2=O)C[C@@H]2c3cccc4[nH]cc(c34)C[C@H]21,Potency,[13],inactive
same,Potency,[5],inactive
same,Potency,[6],inactive
same,Potency,[15],inactive
same,Potency,[19],inactive
same,Potency,[16],inactive
same,Potency,[17],3.29 µM (active)
same,Potency,[8],inactive
same,Potency,[9],inactive
same,Potency,[10],inactive
same,Potency,[11],inactive
same,Potency,[18],inactive
same,Potency,[1],inactive
CC[N+](C)(C)c1cccc(O)c1,Potency,[1],inactive
COCCc1ccc(OCC(O)CNC(C)C)cc1 (stereo not drawn),Potency,[1],inactive
COc1cc(Cc2cnc(N)nc2N)cc(OC)c1OC,Potency,[1],inactive
c1cc(CN2CCCCC2)cc(OCCCNc2nc3ccccc3s2)c1,Potency,[1],22.4 µM (active)
CC(C)COCC(CN(Cc1ccccc1)c1ccccc1)N1CCCC1 (stereo not drawn),Potency,[1],50.1 µM (active)
CCCC(C(=O)OCCN(CC)CC)(c1ccccc1)c1ccccc1,Potency,[1],inactive
C[n+]1cc2c3c(ccc2c2ccc4cc5c(cc4c21)OCO5)OCO3,Potency,[2],1.29 µM (active)
same,Potency,[13],3.23 µM (active)
same,Potency,[3],0.811 µM (active)
same,Potency,[4],2.29 µM (active)
same,Potency,[5],3.23 µM (active)
same,Potency,[14],3.62 µM (active)
same,Potency,[6],1.44 µM (active)
same,Potency,[7],1.15 µM (active)
same,Potency,[15],1.62 µM (active)
same,Potency,[19],4.56 µM (active)
same,Potency,[16],1.44 µM (active)
same,Potency,[17],2.29 µM (active)
same,Potency,[8],1.82 µM (active)
same,Potency,[9],1.62 µM (active)
same,Potency,[11],1.29 µM (active)
same,Potency,[18],2.57 µM (active)
same,Potency,[12],1.44 µM (active)
same,Potency,[1],44.7 µM (active)
Nc1nc(N)c2nc(-c3ccccc3)c(N)nc2n1,Potency,[2],3.69 µM (active)
same,Potency,[3],inactive
same,Potency,[14],9.27 µM (active)
same,Potency,[7],3.69 µM (active)
same,Potency,[19],inactive
same,Potency,[17],inactive
same,Potency,[8],inactive
same,Potency,[9],inactive
same,Potency,[10],inactive
same,Potency,[11],inactive
same,Potency,[12],inactive
Nc1c2c(nc3ccccc13)CCCC2O (stereo not drawn),Potency,[1],inactive
CNCCC(Oc1ccccc1OC)c1ccccc1 (stereo not drawn),Potency,[1],inactive
C[N+](C)(C)CCOC(N)=O,Potency,[1],inactive
CN(C)[C@@H]1C(=O)C(C(N)=O)=C(O)[C@@]2(O)C(=O)C3=C(O)c4c(O)ccc(Cl)c4[C@@H](O)[C@H]3C[C@@H]12,Potency,[1],56.2 µM (active)
CC(=O)OCC1=C(C(=O)O)N2C(=O)[C@@H](NC(=O)Cc3cccs3)[C@H]2SC1,Potency,[1],inactive
CCCCCCCC/C=C\CCCCCCCC(=O)NCc1ccc(O)c(OC)c1,Potency,[1],inactive
CCCCCN(CCCCC)C(=O)C(CCC(=O)O)NC(=O)c1ccc(Cl)c(Cl)c1 (stereo not drawn),Potency,[1],inactive
COCCOC(=O)C1=C(C)NC(C)=C(C(=O)OC(C)C)C1c1cccc([N+](=O)[O-])c1 (stereo not drawn),Potency,[1],inactive
FC(F)(F)c1ccccc1-n1ccnc1,Potency,[1],inactive
CCOC(=O)C1=C(C)NC(C)=C(C(=O)OC)C1c1cccc(Cl)c1Cl (stereo not drawn),Potency,[1],56.2 µM (active)
NCCCNCCSP(=O)(O)O,"activity change, negative = cytotoxic",[13],1.94% [at 9.58 µM]
same,"activity change, negative = cytotoxic",[5],10.1% [at 9.58 µM]
same,Potency,[14],0.215 µM (active)
same,"activity change, negative = cytotoxic",[6],0.812% [at 9.58 µM]
same,"activity change, negative = cytotoxicity",[15],6.09% [at 9.58 µM]
same,"activity, negative = cytotoxic",[19],0.865% [at 9.58 µM]
same,"activity change, negative = cytotoxic",[9],1.32% [at 9.58 µM]
same,"activity change, negative = cytotoxic",[10],-18.1% [at 9.47 µM]
same,"activity change, negative = cytotoxic",[11],-1.29% [at 9.58 µM]
same,"activity change, negative = cytotoxic",[18],0.588% [at 9.58 µM]
same,"activity change, negative = cytotoxic",[12],-2.99% [at 9.52 µM]
same,Potency,[1],inactive
